Active and inactive are the calls of the source. Unless noted, no rule for the calls is given here.
Assays:
[1] = system: Wnt5a (protein binding on small-molecule microarray); assay: small molecules binding Wnt5a protein – biophysical, small-molecule microarray, 635/667 nm fluorescence, primary screen (AID 1142); details: 635 nm fluorescence, higher = more signal;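 also: fluorescence read at 667 nm with signal to noise per printed feature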
[2] = ATP-based viability of Huh7 replicon cells – cell-based, CellTiter-Glo luminescence, basal, 48 h, cytotoxicity control for HCV replication inhibitor project, primary screen (AID 1143); details: higher = more signal, called active from +8 up or from −8 down;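 also: Huh7 hepatoma cells carrying a hepatitis C replication reporter with no stimulus; test concentration not given here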
[3] = Pseudomonas biofilm growth suppression – PAO1 strain, BacTiter-Glo luminescence, LB-PBS, primary screen (AID 1144); details: P. aeruginosa PAO1 biofilm, 12 h, higher = more signal
[4] = basal CRE-LacZ reporter activity in PC12 – cell-based, unstimulated, primary screen (AID 1145); details: no forskolin, luminescence, 4.5 h, higher = more signal, called active from +8 up or from −8 down
[5] = forskolin-driven CRE-LacZ activity in PC12 – cell-based, CRE-LacZ reporter, forskolin-stimulated, primary screen (AID 1146); details: luminescence, 4.5 h, higher = more signal, called active from +8 up or from −8 down;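 also: PC12 cells with 6xCRE LacZ reporter stimulated by forskolin 10 µM; beta-galactosidase reporter signal reflecting CREB driven transcription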
[6] = biological target: Streptavidin (Streptomyces avidinii) (UniProt P22629); assay: compounds binding control protein streptavidin – biophysical, small-molecule microarray, 635/667 nm fluorescence, artefact control for SMM compound annotation, primary screen (AID 1147); details: higher = more signal;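 also: signal reflects streptavidin binding to arrayed compounds as a control protein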
[7] = probe aInhba binding on compound microarray – biochemical, small-molecule microarray, 635/667 nm fluorescence, primary screen (AID 1148); details: higher = more signal;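 also: score merges 667nm spot fluorescence with signal-to-noise for antibody binding to printed compounds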
[8] = biological target: Torsin-1A (Homo sapiens) (UniProt O14656); assay: TOR1A wild-type binding on microarray – cell lysate, small-molecule microarray, lysate, 635/667 nm, primary screen (AID 1149); details: COS7 hTOR1A-WT lysate, 635 nm fluorescence, higher = more signal
[9] = biological target: Torsin-1A (Homo sapiens) (UniProt O14656); assay: torsin A mutant lysate binding on microarrays – cell lysate, small-molecule microarray, COS7 lysate, 635/667 nm fluorescence, primary screen (AID 1150); details: COS7 hTOR1A mutant lysate, 635 nm fluorescence, higher = more signal;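 also: score pools 667 nm emission and signal to noise measuring lysate protein binding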
[10] = system: Sonic hedgehog protein (Shh); assay: Sonic hedgehog microarray binding compounds – biochemical, small-molecule microarray, 635/667 nm fluorescence, primary screen (AID 1151); details: 635 nm fluorescence, higher = more signal;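 also: Shh protein binding to compounds spotted on small-molecule microarray slides; score combines spot fluorescence intensity with signal-to-noise across triplicate slides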
[11] = optical density shifts of acrAB sulA E. coli – strain DRC41, OD650, 48 h, E. coli filamentation inducer project, primary screen (AID 1152); details: higher = more signal, called active from +8 up or from −8 down;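 also: E. coli MC1000 strain DRC41 lacking acrAB efflux pump and sulA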
[12] = probe aLefty1 binding on compound microarray – biochemical, small-molecule microarray, 635/667 nm fluorescence, primary screen (AID 1153); details: higher = more signal;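 also: score merges spot fluorescence with signal-to-noise ratio from the scanned slide images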
[13] = plasmodial surface anion channel blockers, osmotic lysis – cell-based, P. falciparum Indochina, OD700, 1 h, primary screen (AID 1154); details: P. falciparum Indochina infected RBC osmotic lysis, higher = more signal, called active from +8 up or from −8 down
[14] = plasmodial surface anion channel blockers, osmotic lysis – cell-based, P. falciparum Indochina, OD700, 2 h, primary screen (AID 1155);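 also: lysis reports solute entry through the parasite surface anion channel PSAC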; details: P. falciparum Indochina infected erythrocytes, higher = more signal, called active from +8 up or from −8 down
[15] = changes in parasitized red cell lysis, either direction – P. falciparum Indochina, OD700, 3 h, PSAC antagonist project, primary screen (AID 1156); details: P. falciparum-infected erythrocytes, osmotic lysis, higher = more signal, called active from +8 up or from −8 down
[16] = plasmodial surface anion channel blockers, osmotic lysis – cell-based, P. falciparum Indochina, OD700, 18 h, primary screen (AID 1157); details: P. falciparum Indochina infected erythrocytes, osmotic lysis OD700, 18 h; higher = more signal, called active from +8 up or from −8 down
[17] = S6 kinase pathway phospho-S6 level changes – cell-based, A549, cytoblot, luminescence, serum-stimulated, primary screen (AID 1158); details: 5 h, higher = more signal;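 also: serum-stimulated A549 lung adenocarcinoma cells; signal is phosphorylated S6 detected by cytoblot immunostaining with HRP secondary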
[18] = biological target: NADPH oxidase 2 (Homo sapiens) (UniProt P04839); assay: compounds shifting NOX2 Amplex Red fluorescence – cell-based, HEK293-NOX2, PMA-stimulated, NOX inhibitor project, primary screen (AID 1159); details: 45 min, higher = more signal, called active from +8 up or from −8 down; also: test concentration not given here
[19] = biological target: NADPH oxidase 4 (Homo sapiens) (UniProt Q9NPH5); assay: compounds shifting NOX4 Amplex Red fluorescence – cell-based, HEK293-NOX4, tetracycline-induced, NOX inhibitor project, primary screen (AID 1160); details: HEK293-NOX4, Amplex Red H2O2 fluorescence, 45 min; higher = more signal, called active from +8 up or from −8 down
[20] = biological target: NADPH oxidase 5 (Homo sapiens) (UniProt Q96PH1); assay: compounds shifting NOX5 Amplex Red fluorescence – cell-based, HEK293-NOX5, NOX inhibitor project, primary screen (AID 1161); details: HEK293-NOX5, ionomycin, 45 min, higher = more signal
Chain of NADPH oxidase 5 (Homo sapiens) (Q96PH1 whole entry, looked up): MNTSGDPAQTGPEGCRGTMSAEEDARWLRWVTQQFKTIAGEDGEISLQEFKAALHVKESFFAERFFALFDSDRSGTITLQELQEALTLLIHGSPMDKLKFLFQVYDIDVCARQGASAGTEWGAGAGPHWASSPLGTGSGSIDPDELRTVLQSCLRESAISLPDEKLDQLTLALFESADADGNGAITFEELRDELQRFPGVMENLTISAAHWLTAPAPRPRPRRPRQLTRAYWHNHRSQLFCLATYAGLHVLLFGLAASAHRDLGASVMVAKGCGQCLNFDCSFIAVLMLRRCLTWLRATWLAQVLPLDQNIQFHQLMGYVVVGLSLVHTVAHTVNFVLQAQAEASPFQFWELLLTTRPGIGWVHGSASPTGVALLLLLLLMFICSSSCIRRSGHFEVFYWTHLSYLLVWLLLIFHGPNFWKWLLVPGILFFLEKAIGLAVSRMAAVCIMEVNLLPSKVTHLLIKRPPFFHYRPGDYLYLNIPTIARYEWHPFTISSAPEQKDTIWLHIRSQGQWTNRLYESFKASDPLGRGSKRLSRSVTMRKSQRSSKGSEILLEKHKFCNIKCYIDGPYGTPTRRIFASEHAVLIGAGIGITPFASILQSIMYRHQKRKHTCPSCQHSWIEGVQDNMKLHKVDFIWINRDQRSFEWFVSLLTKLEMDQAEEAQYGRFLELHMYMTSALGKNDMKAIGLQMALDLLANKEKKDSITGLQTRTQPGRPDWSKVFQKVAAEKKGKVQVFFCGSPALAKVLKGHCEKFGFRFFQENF

Chain of Torsin-1A (Homo sapiens) (O14656 whole entry, looked up): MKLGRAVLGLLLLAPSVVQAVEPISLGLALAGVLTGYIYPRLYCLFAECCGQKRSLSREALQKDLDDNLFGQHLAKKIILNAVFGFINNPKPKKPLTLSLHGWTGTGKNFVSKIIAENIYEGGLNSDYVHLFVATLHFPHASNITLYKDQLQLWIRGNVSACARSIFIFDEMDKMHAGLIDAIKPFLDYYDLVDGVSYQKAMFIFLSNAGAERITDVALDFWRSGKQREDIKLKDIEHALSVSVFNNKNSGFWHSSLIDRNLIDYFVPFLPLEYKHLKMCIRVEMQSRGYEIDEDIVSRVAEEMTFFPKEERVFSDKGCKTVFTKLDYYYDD
Chain of NADPH oxidase 2 (Homo sapiens) (P04839 whole entry, looked up): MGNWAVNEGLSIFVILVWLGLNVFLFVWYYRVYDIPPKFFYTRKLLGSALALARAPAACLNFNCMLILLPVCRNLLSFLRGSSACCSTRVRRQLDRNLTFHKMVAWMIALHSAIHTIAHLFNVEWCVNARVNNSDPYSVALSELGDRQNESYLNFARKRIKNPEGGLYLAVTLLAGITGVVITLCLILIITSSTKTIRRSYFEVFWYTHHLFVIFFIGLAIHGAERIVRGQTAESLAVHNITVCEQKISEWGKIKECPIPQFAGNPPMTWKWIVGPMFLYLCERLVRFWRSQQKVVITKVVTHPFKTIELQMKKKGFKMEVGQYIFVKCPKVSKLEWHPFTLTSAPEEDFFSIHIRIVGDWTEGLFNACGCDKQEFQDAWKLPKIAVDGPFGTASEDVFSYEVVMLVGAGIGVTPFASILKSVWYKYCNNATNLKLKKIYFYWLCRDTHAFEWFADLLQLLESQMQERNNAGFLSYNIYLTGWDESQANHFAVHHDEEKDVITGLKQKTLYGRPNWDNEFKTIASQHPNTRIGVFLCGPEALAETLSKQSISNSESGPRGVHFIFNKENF
Chain of Streptavidin (Streptomyces avidinii) (P22629 whole entry, looked up): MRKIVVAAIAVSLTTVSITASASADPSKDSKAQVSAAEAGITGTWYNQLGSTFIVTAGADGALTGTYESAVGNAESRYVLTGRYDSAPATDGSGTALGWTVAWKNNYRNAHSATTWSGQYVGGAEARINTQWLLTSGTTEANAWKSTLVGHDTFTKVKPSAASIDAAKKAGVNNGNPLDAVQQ
Chain of NADPH oxidase 4 (Homo sapiens) (Q9NPH5 whole entry, looked up): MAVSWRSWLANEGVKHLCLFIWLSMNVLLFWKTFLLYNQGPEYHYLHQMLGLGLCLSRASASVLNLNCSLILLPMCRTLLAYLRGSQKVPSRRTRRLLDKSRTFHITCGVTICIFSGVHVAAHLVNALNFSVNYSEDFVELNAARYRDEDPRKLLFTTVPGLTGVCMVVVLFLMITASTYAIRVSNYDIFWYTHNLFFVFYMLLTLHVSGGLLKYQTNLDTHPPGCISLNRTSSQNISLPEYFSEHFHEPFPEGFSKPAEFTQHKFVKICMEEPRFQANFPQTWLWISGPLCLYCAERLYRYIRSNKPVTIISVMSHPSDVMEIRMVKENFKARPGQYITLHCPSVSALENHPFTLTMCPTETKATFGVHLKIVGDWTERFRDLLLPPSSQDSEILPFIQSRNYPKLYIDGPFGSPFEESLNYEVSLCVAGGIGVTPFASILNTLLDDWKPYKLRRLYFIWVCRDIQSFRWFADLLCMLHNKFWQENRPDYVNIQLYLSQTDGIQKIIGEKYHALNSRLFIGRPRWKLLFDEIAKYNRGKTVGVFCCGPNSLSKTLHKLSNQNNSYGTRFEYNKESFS

| SMILES | composite z-score [1] | z-score [2] | z-score [3] | z-score [4] | z-score [5] | composite z-score [6] | composite z-score [7] | composite z-score [8] | composite z-score [9] | composite z-score [10] | z-score [11] | composite z-score [12] | z-score [13] | z-score [14] | z-score [15] | z-score [16] | z-score [17] | z-score [18] | z-score [19] | z-score [20] |
| --- | --- | --- | --- | --- | --- | --- | --- | --- | --- | --- | --- | --- | --- | --- | --- | --- | --- | --- | --- | --- |
| COCCOC(=O)N1C(=O)[C@@]2(c3cc(C#Cc4ccc(OC)cc4)ccc31)[C@H](C(=O)Nc1nc3ccccc3s1)[C@H]1C(=O)O[C@H](c3ccccc3)[C@H](c3ccccc3)N1[C@@H]2c1ccc(OCCO)cc1 | 0.755 | -1.12 (inactive) | 0.133 (inactive) | 0.757 (inactive) | 0.442 (inactive) | 1.12 | 0.246 | -0.129 | 0.337 | 1.84 | -0.221 (inactive) | 0.0524 | 6.99 (inactive) | 3.22 (inactive) | 1.26 (inactive) | 2.25 (inactive) | -0.45 | 2.03 (inactive) | -1.07 (inactive) | 0.518 |
| CCOC(=O)C[C@H]1[C@H](OC(=O)c2ccccc2-c2ccccc2)[C@@H](NC(=O)c2ccc(-c3ccccc3)cc2)c2cc(OCCCO)ccc2N1C(=O)c1ccc2ccccc2n1 | 0.0868 | 0.0395 (inactive) | -0.437 (inactive) | -0.686 (inactive) | 0.254 (inactive) | 0.245 | -0.106 | 0.306 | 0.554 | 0.701 | -0.485 (inactive) | -0.28 | 2.14 (inactive) | -0.0352 (inactive) | -0.708 (inactive) | 0.232 (inactive) | -0.0653 | 0.724 (inactive) | 0.964 (inactive) | 1.24 |
| CC=CC(O)C1C=CC2C(=O)N(c3ccccc3)C(=O)C2N1Nc1ccccc1F (stereo not given) | 0.713 | -0.118 (inactive) | 0.103 (inactive) | 0.481 (inactive) | 1.23 (inactive) | -0.0607 | 0.572 | 0.804 | 0.42 | -0.371 | -0.857 (inactive) | 0.762 | 4.36 (inactive) | 1.24 (inactive) | 0.164 (inactive) | 0.512 (inactive) | -0.819 | -1.11 (inactive) | -2.88 (inactive) | -2 |
| COCCCNC(=O)[C@]1(CCS(=O)(=O)c2ccccc2)N=C(c2ccc(OCCCO)cc2)O[C@@H]1c1ccccc1CN=[N+]=[N-] | 1.31 | -0.635 (inactive) | 0.267 (inactive) | -0.781 (inactive) | -0.969 (inactive) | 2.07 | 0.424 | 1.35 | 0.738 | 0.36 | 0.704 (inactive) | 1.35 | 24.6 (active) | 10.3 (active) | 1.41 (inactive) | 1.8 (inactive) | -0.377 | 0.826 (inactive) | 1.78 (inactive) | 1.97 |

Source: PubChem BioAssay
